The structures appear in SMILES notation. Values joined by “and” are separate entries in the source; they are usually repeats but may differ in a detail not shown here. Identical values can stand only once. Hit rate of the full screen: of about 310,000 compounds, about 1,200 (0.39%) were called active. The rule behind the calls is not given here. These entries were drawn from the full list. Entries with a potency or affinity are not part of this list.

In this assay the target is Large T antigen (Simian virus 40) (UniProt P03070). As to the kind of experiment: TAg ATPase/helicase activity blockers – biochemical (AID 1903). The note with it: SV40 large T antigen ATPase/helicase inhibition assay; at 20 µM; active compounds read high.
Chain of Large T antigen (Simian virus 40) (P03070 whole entry, looked up): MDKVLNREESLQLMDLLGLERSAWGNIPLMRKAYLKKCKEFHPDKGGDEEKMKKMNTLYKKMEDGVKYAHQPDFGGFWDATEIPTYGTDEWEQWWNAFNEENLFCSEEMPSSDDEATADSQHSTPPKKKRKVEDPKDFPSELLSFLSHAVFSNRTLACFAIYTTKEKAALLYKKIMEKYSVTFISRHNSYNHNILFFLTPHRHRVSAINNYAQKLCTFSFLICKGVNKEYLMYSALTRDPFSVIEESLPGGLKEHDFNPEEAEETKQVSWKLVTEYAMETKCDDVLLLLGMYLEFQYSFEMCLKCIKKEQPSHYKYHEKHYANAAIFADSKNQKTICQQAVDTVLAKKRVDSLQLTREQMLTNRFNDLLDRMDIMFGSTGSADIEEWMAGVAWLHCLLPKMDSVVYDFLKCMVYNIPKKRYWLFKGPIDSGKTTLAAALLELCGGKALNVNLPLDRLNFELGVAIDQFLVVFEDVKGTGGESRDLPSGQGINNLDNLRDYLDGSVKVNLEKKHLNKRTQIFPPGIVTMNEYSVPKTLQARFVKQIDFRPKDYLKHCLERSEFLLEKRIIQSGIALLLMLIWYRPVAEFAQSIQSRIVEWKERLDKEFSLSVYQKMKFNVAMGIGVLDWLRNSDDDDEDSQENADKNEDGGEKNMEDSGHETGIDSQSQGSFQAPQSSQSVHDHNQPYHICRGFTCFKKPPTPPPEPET
What is called inhibition is the drop in the measured response relative to a control, in per cent. As for `CC1(C)C2CCC(C2)C1(C)NC(=O)CNCc1cccs1` (stereo not drawn), the inhibition was 5.5% (inactive).

In the case of `Cc1cccc(CS(=O)(=O)Cc2ccc(C(=O)NC(C)c3ccccc3)o2)c1` (stereo not drawn), the inhibition was 2.72% (inactive).

As for `Cc1onc(-c2ccccc2)c1C(=O)Nc1ccc(S(=O)(=O)N2CCCC2)cc1`, the inhibition is 4.98% (inactive).

With `COc1ccc(C=C(C(C)=O)C(C)=O)cc1OC`, the inhibition was 16.2% (inactive).

`COc1cc(/C=C/C(=O)CC(=O)/C=C/c2ccc(O)c(OC)c2)ccc1O`: the inhibition is 17.5% (inactive).

On to `N#C/C(=C\c1ccc(O)c(Br)c1)C(=O)N1CCCCC1`, for which the inhibition is 9.59% (inactive).

With `N#C/C(=C\c1cccc(O)c1)C(=O)N1CCCCC1`, the inhibition is 13.5% (inactive).

`CC(=O)C1C(c2ccncc2)NC(=O)NC1(O)C(F)(F)F` (stereo not drawn): the inhibition was 18.7% (inactive).

Consider `Cn1/c(=N/NC(=O)c2ccccc2Br)sc2ccccc21`, for which the inhibition is 5.44% (inactive).

Turning to `CCOCCn1c(=NC(=O)CSCC(=O)Nc2cc(C)on2)sc2cc(OC)ccc21`, the inhibition is -3.67% (inactive).

In the case of `Cc1ccc(S(=O)(=O)N(C)CC(=O)N2CCOCC2)cc1`, the inhibition was 0.93% (inactive).

Regarding `CCN(C=NC1=NN(c2cccc(C(F)(F)F)c2)CC1)CC`, the inhibition was 22.2% (inactive).

For `OCCN(C=NC1=NN(c2cccc(C(F)(F)F)c2)CC1)CCO`, the inhibition is 29.5% (inactive).

Turning to `O=C(N/N=C/c1ccc2c(c1)OCO2)c1ccccn1`, the inhibition was 9.83% (inactive).

For `Cc1ccc(S(=O)(=O)c2nc(-c3ccccc3Cl)oc2N(C)C)cc1`, the inhibition is -3.31% (inactive).

On to `O=C(CCc1c[nH]c2ccccc12)OCC(=O)N1CCN(S(=O)(=O)c2ccccc2)CC1`, for which the inhibition is 10.9% (inactive).

With `COc1cnc(-c2ccccn2)nc1Oc1ccccc1Cl`, the inhibition was 5.1% (inactive).

For `COc1cnc(-c2ccccn2)nc1Oc1ccc(Cl)cc1`, the inhibition was 11.2% (inactive).

Regarding `Cc1c(C(=O)N2CCOCC2)c(S(=O)(=O)Nc2cccc(C#N)c2)c(C)n1C`, the inhibition is 5.47% (inactive).

With `COc1cc(CNc2ccc(N3CCN(C(C)=O)CC3)cc2)ccc1OCc1ccc(F)cc1`, the inhibition was 19.5% (inactive).

Take `CCOc1cc(CNc2ccc(N3CCCC3)cc2)cc(Cl)c1OC`: the inhibition was 12.8% (inactive).

For `COc1cc(CNc2ccc(N3CCOCC3)cc2)cc(Br)c1OC`, the inhibition is 29.9% (inactive).

On to `CCOc1cc(CNc2ccc(N3CCOCC3)cc2)cc(Br)c1OCC`, for which the inhibition was 36.3% (inactive).

On to `CCOc1c(Cl)cc(CNc2ccc(N3CCCC3)cc2)cc1OC`, for which the inhibition was 21.6% (inactive).

Consider `CCOc1cc(C(=O)Nc2ccc(N3CCN(C(C)=O)CC3)cc2)cc(OCC)c1OCC`, for which the inhibition was -4.85% (inactive).

As for `COc1ccc(N(CC(=O)O)S(=O)(=O)c2cccnc2)cc1`, the inhibition is 9.79% (inactive).

For `Cn1cnc(S(=O)(=O)N2CCN(C(c3ccc(F)cc3)c3ccc(F)cc3)CC2)c1`, the inhibition is 11.7% (inactive).

Take `COC(=O)c1ccc(C(=O)N2CCCC(Nc3ccc(F)c(F)c3)C2)cc1` (stereo not drawn): the inhibition is 13.5% (inactive).

Turning to `COc1cccc(NC(=S)NN=C2CCC(C(C)(C)C)CC2)c1` (stereo not drawn), the inhibition is 4.61% (inactive).

As to `CCOC(=O)/C(C#N)=C\c1ccc(O)c(OC)c1`, the inhibition is 36.3% (inactive).

With `N#C/C(=C/c1ccc(O)c(O)c1)C(=O)NCc1ccc(Cl)cc1`, the inhibition is 35% (inactive).

As to `COc1cc(/C=C(\C#N)C(=O)c2c[nH]c3ccccc23)cc(OC)c1O`, the inhibition is 24.5% (inactive).

As to `N#C/C(=C\c1cccc(Cl)c1)C(=O)c1ccccc1`, the inhibition was 45.6% (inactive).

For the compound `O=S(=O)(c1ccc2oc3ccc(S(=O)(=O)N4CCCCC4)cc3c2c1)N1CCCCC1`, the inhibition is -0.2% (inactive).

With `CC1CCC(NC(=O)CNC(=O)Cc2cccc3ccccc23)CC1` (stereo not drawn), the inhibition was -1.39% (inactive).

Take `O=C1C2C3C=CC(C3)C2C(=O)N1CNc1ccc(O)cc1` (stereo not drawn): the inhibition is 37.4% (inactive).

Consider `Cc1ccc(NCN2C(=O)C3C4C=CC(C4)C3C2=O)cc1` (stereo not drawn), for which the inhibition is 5.54% (inactive).

For the compound `CCN(CC)C(=O)COc1ccc2c(-c3ccc(OC)cc3)cc(=O)oc2c1`, the inhibition is 11.6% (inactive).

Take `Oc1cccc(/C=N/Nc2cc(N3CCOCC3)nc(N3CCOCC3)n2)c1`: the inhibition was -5.16% (inactive).

Consider `Oc1ccc(/C=N/Nc2cc(N3CCCC3)nc(N3CCCC3)n2)cc1O`, for which the inhibition was 42% (inactive).

As for `COc1cc(/C=C2\SC(=S)N(NS(=O)(=O)c3ccccc3)C2=O)cc(OC)c1OC`, the inhibition is 11.2% (inactive).

For the compound `CCOc1cc(/C=C2\SC(=S)N(NS(=O)(=O)c3ccccc3)C2=O)ccc1O`, the inhibition was 38.4% (inactive).

`CCOc1cc(/C=C2\SC(=S)N(NC(=O)c3cccnc3)C2=O)ccc1O`: the inhibition is 33.1% (inactive).

For `CCOc1ccc(/C=C2\SC(=S)N(NS(=O)(=O)c3ccc(C)cc3)C2=O)cc1OC`, the inhibition is 31.2% (inactive).

For `COc1cc(/C=C2\SC(=S)N(NC(=O)c3ccncc3)C2=O)ccc1O`, the inhibition was 31.8% (inactive).

With `COc1cc(/C=C2\SC(=S)N(NS(=O)(=O)c3ccc(C)cc3)C2=O)cc(OC)c1OC`, the inhibition is 20.8% (inactive).

As for `CCCCNC(=O)C1CCCN1C(=O)Nc1ccccc1` (stereo not drawn), the inhibition was 4.68% (inactive).

Take `C=CCOCCN1C(=O)C2C3C=CC(C2C1=O)C1C2C(=O)N(CCOCC=C)C(=O)C2C31` (stereo not drawn): the inhibition was 7.04% (inactive).

For `O=C(CSc1ccc(F)cc1)NNC(=O)c1ccccc1Br`, the inhibition was 7.8% (inactive).

Take `COc1ccc(CCN=C(N)NS(=O)(=O)c2ccc(C)c(C)c2)cc1`: the inhibition was 23.6% (inactive).

As to `CCOc1cc(C(=O)N2CCC3(CC2)NCCc2[nH]cnc23)cc(OCC)c1OCC`, the inhibition was 8.46% (inactive).

As for `O=C(OCc1ccc(Br)cc1)c1cnc(Cl)c(Cl)c1`, the inhibition was 6.01% (inactive).

For the compound `COCCNC(=O)c1ccc(C2SCC(=O)N2CCc2ccccc2)cc1` (stereo not drawn), the inhibition was 2.84% (inactive).

As to `COc1cccc(NC(=O)C2Cc3ccccc3CN2C(=O)c2ccco2)c1` (stereo not drawn), the inhibition is 10.4% (inactive).

On to `CCOc1ccc(N(CC(=O)NCc2ccccc2)C(=O)Cn2nnc(-c3ccc(C)o3)n2)cc1`, for which the inhibition is 3.98% (inactive).

Take `COc1cc2c(cc1OC)-c1cc3ccc(OC)c(OC)c3c[n+]1CC2`: the inhibition was 10.3% (inactive).

Regarding `COc1ccc2cc3[n+](cc2c1OC)CCc1cc2c(cc1-3)OCO2`, the inhibition was 13.6% (inactive) and 21.3% (inactive).

In the case of `CCC1(CC)Cc2ccccc2C2=C(C(=O)N3CCCCC3)C(=O)C(=O)N21`, the inhibition is 3.53% (inactive).

With `CSc1ccc(-c2nc(CSCC(=O)NCCCN3CCCC3=O)c(C)o2)cc1`, the inhibition was 8.19% (inactive).

For `FC(F)(F)c1ccccc1Nc1nccs1`, the inhibition was 3.87% (inactive).

Consider `Cc1nsc(Nc2ccccc2)c1C#N`, for which the inhibition is 11.3% (inactive).

As to `CCOC(=O)CC(NC(=O)CCc1c(C)nc2nc(C)nn2c1C)c1ccc(C)cc1` (stereo not drawn), the inhibition is 1.45% (inactive).

In the case of `CC(Oc1ccc2c(c1)oc(=O)c1ccccc12)C(=O)NCCN1CCOCC1` (stereo not drawn), the inhibition is 4.69% (inactive).

`O=C(CSc1ccc(Cl)cc1)NNC(=O)c1cccnc1`: the inhibition was 28.6% (inactive).

For `O=c1nccc(N/N=C/c2ccccc2)[nH]1`, the inhibition is 2.59% (inactive).

Regarding `C#CCOCCOCCOCCNc1nc(N2CCN(C(=O)CCCCCCCCCCNC(=O)[C@H](CCCCN)n3cc(CCCC(=O)O)nn3)CC2)nc(N2CCN(C(=O)CCCCCCCCCCNC(=O)[C@H](CCCN=C(N)N)n3cc(C[C@@H](C)CC)nn3)CC2)n1`, the inhibition is 15.3% (inactive).

On to `C#CCOCCOCCOCCNc1nc(N2CCN(C(=O)CCCCCCCCCCNC(=O)[C@H](CO)n3cc(CCCCCN)nn3)CC2)nc(N2CCN(C(=O)CCCCCCCCCCNC(=O)[C@H](CCCN=C(N)N)n3cc(C[C@@H](C)CC)nn3)CC2)n1`, for which the inhibition is 36.3% (inactive).

On to `C#CCOCCOCCOCCNc1nc(N2CCN(C(=O)CCCCCCCCCCNC(=O)[C@@H](CCSC)n3cc(CCO)nn3)CC2)nc(N2CCN(C(=O)CCCCCCCCCCNC(=O)[C@H]([C@@H](C)CC)n3cc(CCCCN=C(N)N)nn3)CC2)n1`, for which the inhibition was 5% (inactive).

Take `C#CCOCCOCCOCCNc1nc(N2CCN(C(=O)CCCCCCCCCCNC(=O)[C@H](CO)n3cc(CCCSC)nn3)CC2)nc(N2CCN(C(=O)CCCCCCCCCCNC(=O)[C@H](CCCN=C(N)N)n3cc(C[C@@H](C)CC)nn3)CC2)n1`: the inhibition is 20.2% (inactive).

For `C#CCOCCOCCOCCNc1nc(N2CCN(C(=O)CCCCCCCCCCNC(=O)[C@H](CCCCN)n3cc(CCO)nn3)CC2)nc(N2CCN(C(=O)CCCCCCCCCCNC(=O)[C@H](CCCCN)n3cc(C[C@@H](C)CC)nn3)CC2)n1`, the inhibition is 22.1% (inactive).

With `C#CCOCCOCCOCCNc1nc(N2CCN(C(=O)CCCCCCCCCCNC(=O)[C@H](CCCCN)n3cc(C[C@@H](C)CC)nn3)CC2)nc(N2CCN(C(=O)CCCCCCCCCCNC(=O)[C@H](CCCN=C(N)N)n3cc(C[C@@H](C)CC)nn3)CC2)n1`, the inhibition was 35.8% (inactive).

Turning to `C#CCOCCOCCOCCNc1nc(N2CCN(C(=O)CCCCCCCCCCNC(=O)[C@H]([C@@H](C)CC)n3cc(CCCCN=C(N)N)nn3)CC2)nc(N2CCN(C(=O)CCCCCCCCCCNC(=O)[C@H](CO)n3cc(CCCCCN)nn3)CC2)n1`, the inhibition is 28.3% (inactive).

On to `C#CCOCCOCCOCCNc1nc(N2CCN(C(=O)CCCCCCCCCCNC(=O)[C@H](CCCCN)n3cc(CCO)nn3)CC2)nc(N2CCN(C(=O)CCCCCCCCCCNC(=O)[C@H](CCCN=C(N)N)n3cc(C[C@@H](C)CC)nn3)CC2)n1`, for which the inhibition is 30.2% (inactive).

Consider `NS(=O)(=O)c1ccc(CCNC(=O)C(=O)Nc2cc3c4c(c2)CC(=O)N4CCC3)cc1`, for which the inhibition is 10.2% (inactive).

Take `CCN(C(=O)COC(=O)c1cncc(Br)c1)C1CCS(=O)(=O)C1` (stereo not drawn): the inhibition is 2.6% (inactive).

With `CN(C)S(=O)(=O)c1cccc(COC(=O)c2ccc(Cl)cc2O)c1`, the inhibition is 4.75% (inactive).

`CCn1ccnc1CNC(=O)CC1C(=O)NCCN1Cc1ccc(OC)cc1OC` (stereo not drawn): the inhibition was 8.33% (inactive).

As to `CC(OC(=O)c1ccc(NS(=O)(=O)c2cccs2)cc1)C(=O)N(C)C1CCCCC1` (stereo not drawn), the inhibition was 12.6% (inactive).

Values taken from PubChem BioAssay AID1903 (Southern Research Specialized Biocontainment Screening …, 2009).
